Experiments:
[1] = biological target: Tumor necrosis factor receptor superfamily member 10B (Homo sapiens) (UniProt O14763); assay: viability loss of caspase-8 NB7 cells with TRAIL – with/without TRAIL, luminescence panel, confirmation (AID 651596); details: NB7 neuroblastoma + caspase-8, TRAIL sensitization, NB7 Caspase-8, with TRAIL, mean of runs, at 10 µM, stronger effect = higher value
[2] = as above; details: NB7 neuroblastoma + caspase-8, without TRAIL, NB7 Caspase-8, without TRAIL, mean of runs, at 10 µM

Sequence of Tumor necrosis factor receptor superfamily member 10B (Homo sapiens) (O14763 whole entry, looked up): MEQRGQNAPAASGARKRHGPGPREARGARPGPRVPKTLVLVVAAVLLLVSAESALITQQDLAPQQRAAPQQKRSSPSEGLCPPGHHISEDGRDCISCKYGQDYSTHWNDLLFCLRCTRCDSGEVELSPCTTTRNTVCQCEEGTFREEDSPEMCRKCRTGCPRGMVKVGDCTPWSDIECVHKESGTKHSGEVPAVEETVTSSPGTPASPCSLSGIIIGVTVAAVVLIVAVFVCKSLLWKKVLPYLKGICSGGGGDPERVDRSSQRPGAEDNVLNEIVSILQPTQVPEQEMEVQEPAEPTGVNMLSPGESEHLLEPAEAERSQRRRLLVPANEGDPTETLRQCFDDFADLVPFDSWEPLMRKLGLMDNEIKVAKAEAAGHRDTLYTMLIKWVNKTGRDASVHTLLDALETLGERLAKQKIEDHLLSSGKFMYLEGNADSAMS

SMILES	activity [1] [%]	activity [2] [%]
CCC(C)c1ccc(NC(=O)c2cccs2)cc1 (stereo not given)	72.8	68.1
CCCCCCN(C(=O)CCl)c1ccccc1	98.8	99.2
CN(C)S(=O)(=O)c1ccc(-c2cn3ccccc3n2)cc1	66.2	73.5
C#Cc1ccc(NC(=O)C2(C)CCN2C(=O)C2(c3ccccc3)CCCC2)cc1 (stereo not given)	91.3	84.6
Cc1cc(NC(=O)c2ccc(C(C)(C)C)cc2)no1	77.8	79.9

— PubChem BioAssay
